In the supplement of paper PMC10849652:
The full data set covers some 8,800 targets. This sample favours those with a hit. About 0.5% of all pairs of compound and target were hits.

Columns and labels:
Assay in all cases: log2 fold change, soluble protein after heating vs DMSO (PISA); higher = thermal stabilisation; K562 lysate, 10 uM; active = over 0.2 and 3.5 SD of the protein, either way, in both replicates (recomputed)
[1] = compound: NCC(=O)Nc1ccc(-n2nc(C(F)(F)F)cc2-c2ccc3c(ccc4ccccc43)c2)cc1
Procedure, shortened: (§1)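 To prepare the extract, K562 pellets were dounce-homogenised in PBS pH 7.4 with 1 mM MgCl2, giving crude material at 1 mg/mL protein. This was treated with 10 μM compound for 30 min, then heated in aliquots for 3 min over 48°C-58°C before pooling and addition of NP-40 to 0.5% at 4°C. Centrifugation at 21,000xg for 90 min left soluble protein in the supernatant, which TMTpro 16plex LC-MS/MS quantified with equalised channel sums. Results are log-two fold changes in thermal stability compared with solvent controls, from duplicates.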

[2] = compound: O=C(CCCCCCC(=O)Nc1ccccc1)NO [vorinostat]
Procedure, shortened: as §1

[3] = compound: O=C(O)c1ccc2c(c1)nc(Nc1cccc(Cl)c1)c1ccncc12 [silmitasertib]
Procedure, shortened: as §1

[4] = compound: O=C1NC(=O)C(c2cnc3ccccn23)=C1c1cn2c3c(cc(F)cc13)CN(C(=O)N1CCCCC1)CC2
Procedure, shortened: as §1

[5] = compound: c1cn2cc(-c3ccc4cn[nH]c4c3)nc(Nc3ccc(N4CCOCC4)cc3)c2n1 [entospletinib]
Procedure, shortened: as §1

Measured: log2 fold change

CHML (UniProt P26374)
inactive: [1] 0.029 | [3] 0.003 | [4] -0.022 | [5] 0.006
active: [2] -0.286

CUEDC2 (UniProt Q9H467)
Sequence of UniProt Q9H467 (Q9H467 whole entry, looked up): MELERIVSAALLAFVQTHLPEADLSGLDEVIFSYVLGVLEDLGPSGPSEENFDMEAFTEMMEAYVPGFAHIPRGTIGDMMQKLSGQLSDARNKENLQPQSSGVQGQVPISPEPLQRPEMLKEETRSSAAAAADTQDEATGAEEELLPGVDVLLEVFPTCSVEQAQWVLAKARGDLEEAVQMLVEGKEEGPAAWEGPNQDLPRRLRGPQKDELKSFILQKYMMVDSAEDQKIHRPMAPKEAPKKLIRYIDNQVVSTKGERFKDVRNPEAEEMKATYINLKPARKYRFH
inactive: [1] -0.01 | [2] 0.151 | [3] -0.012 | [4] 0.003 | [5] 0.066

COQ8A (UniProt Q8NI60)
inactive: [1] -0.043 | [2] -0.042 | [3] -0.161 | [4] 0.016 | [5] 0.053

DPH5 isoform 5 (UniProt Q9H2P9)
inactive: [1] -0.046 | [2] -0.06 | [3] -0.015 | [4] 0.077 | [5] -0.011

DENND6A (UniProt Q8IWF6)
inactive: [1] -0.049 | [3] 0.1 | [4] -0.07 | [5] -0.051
active: [2] -0.38

CLPB isoform 2 (UniProt Q9H078)
inactive: [1] 0.075 | [3] 0.062 | [4] -0.028 | [5] 0.016
active: [2] -0.446

CIAO2A (UniProt Q9H5X1)
inactive: [1] 0.021 | [3] -0.016 | [4] -0.037 | [5] 0.009
active: [2] 0.368

CLASP1 isoform 4 (UniProt Q7Z460)
Sequence of UniProt Q7Z460 (Q7Z460 whole entry, looked up): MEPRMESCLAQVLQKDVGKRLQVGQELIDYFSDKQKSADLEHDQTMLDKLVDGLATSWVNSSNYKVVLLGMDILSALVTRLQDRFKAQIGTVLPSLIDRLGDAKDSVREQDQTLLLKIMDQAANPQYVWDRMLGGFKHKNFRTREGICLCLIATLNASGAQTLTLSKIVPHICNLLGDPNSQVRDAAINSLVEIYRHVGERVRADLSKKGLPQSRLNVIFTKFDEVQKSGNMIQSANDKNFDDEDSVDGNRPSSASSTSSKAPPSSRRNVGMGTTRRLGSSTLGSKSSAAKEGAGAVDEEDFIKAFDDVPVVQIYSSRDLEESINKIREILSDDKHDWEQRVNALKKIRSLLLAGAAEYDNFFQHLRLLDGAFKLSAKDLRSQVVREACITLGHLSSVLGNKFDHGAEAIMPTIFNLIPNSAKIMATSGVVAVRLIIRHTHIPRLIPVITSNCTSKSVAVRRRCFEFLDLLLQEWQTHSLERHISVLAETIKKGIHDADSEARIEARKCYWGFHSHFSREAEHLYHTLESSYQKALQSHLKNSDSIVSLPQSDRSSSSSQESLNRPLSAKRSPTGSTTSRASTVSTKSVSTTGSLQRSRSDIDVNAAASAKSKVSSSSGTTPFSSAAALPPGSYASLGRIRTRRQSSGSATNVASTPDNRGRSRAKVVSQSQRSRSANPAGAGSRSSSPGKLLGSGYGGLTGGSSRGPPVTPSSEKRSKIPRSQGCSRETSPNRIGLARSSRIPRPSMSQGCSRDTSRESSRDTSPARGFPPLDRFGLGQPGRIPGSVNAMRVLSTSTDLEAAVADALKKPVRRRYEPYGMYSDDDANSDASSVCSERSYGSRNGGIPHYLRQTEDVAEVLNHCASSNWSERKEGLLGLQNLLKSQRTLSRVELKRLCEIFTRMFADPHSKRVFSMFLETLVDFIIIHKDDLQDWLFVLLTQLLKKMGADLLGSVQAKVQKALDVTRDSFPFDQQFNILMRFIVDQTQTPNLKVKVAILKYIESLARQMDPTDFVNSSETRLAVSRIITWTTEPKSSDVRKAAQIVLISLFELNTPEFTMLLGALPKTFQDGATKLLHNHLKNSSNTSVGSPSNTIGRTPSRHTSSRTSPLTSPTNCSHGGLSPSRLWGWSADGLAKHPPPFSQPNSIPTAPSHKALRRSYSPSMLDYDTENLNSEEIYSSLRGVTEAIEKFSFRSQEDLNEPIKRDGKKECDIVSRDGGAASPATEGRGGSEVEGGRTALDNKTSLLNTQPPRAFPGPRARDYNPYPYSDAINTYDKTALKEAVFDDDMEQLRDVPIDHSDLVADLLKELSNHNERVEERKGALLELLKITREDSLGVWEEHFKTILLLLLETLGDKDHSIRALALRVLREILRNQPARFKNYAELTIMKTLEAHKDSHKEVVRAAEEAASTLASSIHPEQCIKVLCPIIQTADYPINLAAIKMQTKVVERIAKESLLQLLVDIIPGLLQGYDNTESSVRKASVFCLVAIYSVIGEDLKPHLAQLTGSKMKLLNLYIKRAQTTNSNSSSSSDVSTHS
inactive: [1] -0.214 | [2] 0.167 | [3] 0.06

DENND4A isoform 2 (UniProt Q7Z401)
Sequence of UniProt Q7Z401 (Q7Z401 whole entry, looked up): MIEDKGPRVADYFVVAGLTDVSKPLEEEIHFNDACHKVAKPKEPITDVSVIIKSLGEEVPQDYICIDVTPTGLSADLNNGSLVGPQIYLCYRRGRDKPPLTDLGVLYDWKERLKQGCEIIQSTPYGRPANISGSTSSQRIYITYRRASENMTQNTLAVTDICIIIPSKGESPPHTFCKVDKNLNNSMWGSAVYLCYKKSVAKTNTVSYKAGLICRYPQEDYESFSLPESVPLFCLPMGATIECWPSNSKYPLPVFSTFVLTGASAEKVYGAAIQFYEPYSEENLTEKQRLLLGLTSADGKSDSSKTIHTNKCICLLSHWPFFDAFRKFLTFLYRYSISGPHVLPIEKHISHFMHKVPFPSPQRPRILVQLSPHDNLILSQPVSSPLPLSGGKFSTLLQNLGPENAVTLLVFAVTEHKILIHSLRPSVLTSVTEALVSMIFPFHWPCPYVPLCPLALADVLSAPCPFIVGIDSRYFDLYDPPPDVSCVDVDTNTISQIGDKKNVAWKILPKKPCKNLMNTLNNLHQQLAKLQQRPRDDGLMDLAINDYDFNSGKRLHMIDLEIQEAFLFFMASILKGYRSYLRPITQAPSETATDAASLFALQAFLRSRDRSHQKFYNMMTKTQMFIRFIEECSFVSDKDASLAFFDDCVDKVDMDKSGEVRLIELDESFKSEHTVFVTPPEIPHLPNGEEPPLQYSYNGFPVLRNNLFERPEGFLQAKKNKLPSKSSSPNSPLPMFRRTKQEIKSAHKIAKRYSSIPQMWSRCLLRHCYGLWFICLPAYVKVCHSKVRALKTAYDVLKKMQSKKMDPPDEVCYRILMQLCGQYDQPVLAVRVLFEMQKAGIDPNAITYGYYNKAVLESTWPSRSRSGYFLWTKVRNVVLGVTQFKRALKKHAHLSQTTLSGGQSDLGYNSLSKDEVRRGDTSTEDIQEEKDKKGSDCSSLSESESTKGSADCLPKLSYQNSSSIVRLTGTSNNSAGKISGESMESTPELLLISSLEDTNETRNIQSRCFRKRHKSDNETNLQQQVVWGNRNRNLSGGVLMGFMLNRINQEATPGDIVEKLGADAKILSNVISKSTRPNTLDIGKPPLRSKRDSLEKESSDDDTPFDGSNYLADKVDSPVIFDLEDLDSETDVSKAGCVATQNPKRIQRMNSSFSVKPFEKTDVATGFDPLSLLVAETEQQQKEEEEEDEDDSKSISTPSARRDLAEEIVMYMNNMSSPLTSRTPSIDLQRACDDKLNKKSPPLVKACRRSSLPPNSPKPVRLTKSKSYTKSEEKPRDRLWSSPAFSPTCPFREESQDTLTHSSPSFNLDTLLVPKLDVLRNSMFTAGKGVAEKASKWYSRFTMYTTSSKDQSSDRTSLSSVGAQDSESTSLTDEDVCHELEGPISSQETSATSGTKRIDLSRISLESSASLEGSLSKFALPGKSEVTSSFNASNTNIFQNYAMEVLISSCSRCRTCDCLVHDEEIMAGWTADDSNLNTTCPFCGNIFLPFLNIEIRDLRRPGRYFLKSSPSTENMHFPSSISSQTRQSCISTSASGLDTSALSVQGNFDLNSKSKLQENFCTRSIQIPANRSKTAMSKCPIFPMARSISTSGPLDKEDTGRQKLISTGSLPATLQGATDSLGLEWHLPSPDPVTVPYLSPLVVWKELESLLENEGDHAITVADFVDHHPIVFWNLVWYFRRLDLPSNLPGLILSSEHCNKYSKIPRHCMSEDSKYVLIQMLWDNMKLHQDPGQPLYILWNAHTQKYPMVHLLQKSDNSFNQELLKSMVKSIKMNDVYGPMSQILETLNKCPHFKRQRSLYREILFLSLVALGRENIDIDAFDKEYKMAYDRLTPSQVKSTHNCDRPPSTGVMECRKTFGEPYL
inactive: [1] 0.046 | [3] 0.043 | [4] -0.02 | [5] -0.013
active: [2] -0.379

CSNK1E (UniProt P49674)
active: [2] -0.419
inactive: [1] 0.016 | [3] 0.206 | [4] 0.01 | [5] 0.012

CPT1A (UniProt P50416)
active: [2] 0.406
inactive: [1] -0.033 | [3] -0.001 | [4] -0.002 | [5] -0.06

CHEK2 (UniProt O96017)
inactive: [1] -0.021 | [2] -0.128 | [3] 0.04 | [4] -0.006 | [5] -0.033

CKAP2 (UniProt Q8WWK9)
inactive: [2] 0.011 | [3] -0.013 | [4] -0.044 | [5] 0.033
active: [1] 0.434

DNAH10 (UniProt Q8IVF4)
inactive: [1] 0.103 | [2] 0.065 | [3] 0 | [4] 0.069 | [5] 0.065

DLG3 isoform 2 (UniProt Q92796)
inactive: [1] 0.067 | [2] -0.023 | [3] -0.025 | [4] -0.036 | [5] -0.007

DHRS3 (UniProt O75911)
inactive: [1] 0.032 | [2] -0.055 | [3] -0.062 | [4] 0.025 | [5] 0.096

CNIH4 (UniProt Q9P003)
inactive: [1] 0.09 | [2] 0.08 | [3] 0.055 | [4] 0.114 | [5] 0.038

COG4 (UniProt Q9H9E3)
Sequence of UniProt Q9H9E3 (Q9H9E3 whole entry, looked up): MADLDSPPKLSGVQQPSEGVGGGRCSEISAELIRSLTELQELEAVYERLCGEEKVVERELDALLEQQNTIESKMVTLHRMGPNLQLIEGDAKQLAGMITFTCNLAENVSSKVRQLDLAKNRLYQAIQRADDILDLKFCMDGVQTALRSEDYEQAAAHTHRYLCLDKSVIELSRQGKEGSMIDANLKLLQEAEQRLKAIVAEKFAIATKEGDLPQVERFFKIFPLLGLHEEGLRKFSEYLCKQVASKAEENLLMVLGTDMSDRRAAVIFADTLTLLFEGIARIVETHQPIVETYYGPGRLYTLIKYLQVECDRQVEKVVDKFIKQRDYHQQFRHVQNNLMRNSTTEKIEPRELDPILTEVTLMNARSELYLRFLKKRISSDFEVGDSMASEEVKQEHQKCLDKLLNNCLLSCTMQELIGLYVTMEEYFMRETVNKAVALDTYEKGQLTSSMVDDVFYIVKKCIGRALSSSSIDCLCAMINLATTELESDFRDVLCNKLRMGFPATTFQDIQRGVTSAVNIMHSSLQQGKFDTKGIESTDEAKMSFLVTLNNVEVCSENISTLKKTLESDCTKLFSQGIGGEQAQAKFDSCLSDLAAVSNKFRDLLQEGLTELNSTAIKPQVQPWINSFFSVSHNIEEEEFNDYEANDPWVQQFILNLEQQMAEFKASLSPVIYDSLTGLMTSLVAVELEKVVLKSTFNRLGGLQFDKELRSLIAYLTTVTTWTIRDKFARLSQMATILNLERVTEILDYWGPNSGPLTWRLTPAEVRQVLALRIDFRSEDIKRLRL
inactive: [1] 0.101 | [3] 0.022 | [4] -0.022 | [5] -0.023
active: [2] -0.333

CLASP2 isoform 3 (UniProt O75122)
inactive: [1] 0.035 | [3] -0.033 | [4] -0.02 | [5] 0.005
active: [2] -0.329

DCTN1 (UniProt Q14203)
active: [2] -0.261
inactive: [1] 0.011 | [3] -0.003 | [4] 0.012 | [5] 0.001

CORO1A (UniProt P31146)
inactive: [1] 0.094 | [3] -0.003 | [4] 0.025 | [5] 0.116
active: [2] -0.412

CSTB (UniProt P04080)
Sequence of UniProt P04080 (P04080 whole entry, looked up): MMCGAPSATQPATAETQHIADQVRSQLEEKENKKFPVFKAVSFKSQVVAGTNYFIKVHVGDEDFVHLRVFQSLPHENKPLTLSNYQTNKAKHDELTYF
inactive: [1] -0.097 | [2] 0.125 | [3] -0.045 | [4] 0.022 | [5] -0.007

CLP1 (UniProt Q92989)
inactive: [1] 0.011 | [3] 0.029 | [4] -0.027 | [5] 0.008
active: [2] -0.307

DFFB (UniProt O76075)
inactive: [1] -0.003 | [3] -0.025 | [4] 0.013 | [5] -0.011
active: [2] 0.258

CMPK2 (UniProt Q5EBM0)
active: [2] -0.323
inactive: [1] -0.002 | [3] 0.005 | [4] 0.064 | [5] 0

DHRS1 (UniProt Q96LJ7)
active: [2] -0.561
inactive: [1] -0.154 | [3] -0.021 | [4] -0.055 | [5] -0.138

CHFR (UniProt Q96EP1)
inactive: [1] -0.219 | [2] -0.143 | [3] 0.057 | [4] 0.004 | [5] -0.083

CTPS2 (UniProt Q9NRF8)
inactive: [1] 0.006 | [3] 0.007 | [4] -0.034 | [5] 0.019
active: [2] 0.327

DDA1 (UniProt Q9BW61)
inactive: [1] -0.024 | [3] -0.006 | [4] 0.05 | [5] 0.054
active: [2] -0.289

COL6A5 (UniProt A8TX70)
inactive: [1] 0.281 | [2] 0.011 | [3] -0.003 | [4] 0.022 | [5] 0.009

CNOT4 isoform 6 (UniProt O95628)
inactive: [1] -0.028 | [2] 0.046 | [3] -0.032 | [4] -0.057 | [5] -0.011

CLIP1 isoform 1 (UniProt P30622)
inactive: [1] -0.008 | [2] 0.092 | [3] -0.01 | [4] -0.01 | [5] -0.009

DIAPH3 (UniProt Q9NSV4)
inactive: [1] -0.047 | [3] 0.067 | [4] -0.006 | [5] -0.017
active: [2] -0.584

CTPS1 (UniProt P17812)
active: [2] 0.565
inactive: [1] -0.007 | [3] 0.028 | [4] -0.008 | [5] -0.005

DDB2 (UniProt Q92466)
inactive: [1] 0.054 | [2] 0.048 | [3] -0.022 | [4] -0.002 | [5] 0.019

CSK (UniProt P41240)
inactive: [1] -0.008 | [2] -0.262 | [3] -0.006 | [4] -0.021 | [5] 0.195

DCP1A (UniProt Q9NPI6)
inactive: [1] -0.03 | [3] 0.022 | [4] 0.011 | [5] 0.027
active: [2] -0.234

COG3 (UniProt Q96JB2)
active: [2] -0.314
inactive: [1] 0.011 | [3] 0.123 | [4] 0.06 | [5] -0.017

CXorf38 (UniProt Q8TB03)
inactive: [1] 0.092 | [3] -0.013 | [4] 0.042 | [5] -0.073
active: [2] -0.227

CIP2A (UniProt Q8TCG1)
active: [2] -0.608
inactive: [1] 0.043 | [3] 0.055 | [4] 0.011 | [5] 0.008

DDX20 (UniProt Q9UHI6)
inactive: [1] 0.007 | [3] 0.069 | [4] 0.022 | [5] -0.008
active: [2] -0.348

DLD (UniProt P09622)
Sequence of UniProt P09622 (P09622 whole entry, looked up): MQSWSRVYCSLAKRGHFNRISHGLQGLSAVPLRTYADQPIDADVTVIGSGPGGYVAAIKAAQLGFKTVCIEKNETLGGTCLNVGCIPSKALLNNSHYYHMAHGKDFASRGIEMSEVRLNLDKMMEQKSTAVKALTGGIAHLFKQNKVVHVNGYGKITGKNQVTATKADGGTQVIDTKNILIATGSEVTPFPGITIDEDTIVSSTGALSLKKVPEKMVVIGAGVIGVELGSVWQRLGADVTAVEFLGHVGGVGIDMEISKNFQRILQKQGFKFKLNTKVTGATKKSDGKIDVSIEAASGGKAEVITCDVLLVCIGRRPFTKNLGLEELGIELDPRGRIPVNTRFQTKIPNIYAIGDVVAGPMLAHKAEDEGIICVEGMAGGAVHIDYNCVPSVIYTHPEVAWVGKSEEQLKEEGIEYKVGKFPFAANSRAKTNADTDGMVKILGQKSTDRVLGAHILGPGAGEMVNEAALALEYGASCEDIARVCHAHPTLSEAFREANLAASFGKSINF
inactive: [1] -0.003 | [3] 0.004 | [4] 0.008 | [5] 0.01
active: [2] -1.96

DNM2 (UniProt P50570)
inactive: [1] 0.011 | [3] 0.061 | [4] -0.021 | [5] 0.014
active: [2] -0.27

COTL1 (UniProt Q14019)
inactive: [1] -0.03 | [2] 0.147 | [3] 0 | [4] -0.021 | [5] 0.023

CLIC2 (UniProt O15247)
active: [2] -0.369
inactive: [1] 0.022 | [3] -0.018 | [4] 0.029 | [5] 0.005

CUX1 isoform 2 (UniProt Q13948)
inactive: [1] -0.102 | [2] 0.101 | [3] 0.086 | [4] 0.676 | [5] -0.077

CNOT6L (UniProt Q96LI5)
inactive: [1] 0.019 | [2] -0.032 | [3] 0.004 | [4] 0.017 | [5] 0

CSTF2 (UniProt P33240)
inactive: [1] 0.001 | [2] 0.046 | [3] 0.007 | [4] 0.013 | [5] -0.045

CKM (UniProt P06732)
inactive: [1] 0.003 | [2] -0.053 | [3] -0.025 | [4] -0.014 | [5] -0.026

CNOT2 (UniProt Q9NZN8)
inactive: [1] 0.044 | [3] 0.015 | [4] -0.009 | [5] -0.015
active: [2] -0.207

CHORDC1 (UniProt Q9UHD1)
inactive: [1] 0.001 | [2] -0.014 | [3] -0.019 | [4] -0.009 | [5] 0

CTNND1 isoform 3 (UniProt O60716)
active: [2] -0.371
inactive: [1] -0.017 | [3] 0.034 | [4] -0.014 | [5] -0.005

CLPTM1L (UniProt Q96KA5)
inactive: [1] -0.045 | [2] 0.136 | [3] 0.012 | [4] 0.012 | [5] -0.039
